This is a sample that favours compounds with a hit; in the whole collection about 7.3% have one here.
SMN2 splice enh = qHTS Assay for Enhancers of SMN2 Splice Variant Expression; HEK293 SMN2-luciferase splicing reporter, luminescence, 30-36 h; Potency, µM (titrated, usually from 46.1 µM), inactives show at the top dose activity change, positive = activation, usual class: activators; actives 2.8% (n = 210,000); AID 1458, 2008; note: % of control where 0% means no effect; nearly all actives have a fitted effect of over 55% in size
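HEK293 cells carry an SMN2 […]–luciferase reporter in which exon 7 inclusion puts luciferase in frame. Cells were plated 10-12 h before compound addition, then incubated 30-36 h at 37C. ONE-Glo luminescence was read; sodium butyrate at 4.5 mM final served as control.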
Rab9 prom act = qHTS Assay for Rab9 Promoter Activators. Huh7 Rab9 promoter-luciferase reporter, luminescence, 24 h. Potency, µM (series often up to 9.22 µM), inactives show top-dose activation, negative = inhibition, most hits filed as activators. actives 2.8% (n = 320,000). AID 485297, 2010; note: % of control where 0% means no effect; nearly all actives have a fitted effect of over 60% in size
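Measured in stably transfected Huh7 cells bearing a Rab9 promoter–luciferase construct: 24 h compound treatment at 37 °C, followed by luminescence detection.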
NPC1 prom act = qHTS Assay for NPC1 Promoter Activators. Huh7 NPC1 promoter luciferase reporter, 24 h. Potency, µM (doses to about 9.22 µM), for the others: at the highest dose activation, hits mostly activators. actives 2.4% (n = 320,000); note: % of control where 0% means no effect; nearly all actives have a fitted effect of over 60% in size
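Luminescence from an NPC1 promoter-driven luciferase reporter in stably transfected Huh7 cells was measured after 24 h compound treatment at 37 °C, followed by 10 min ambient incubation with luciferase detection reagent.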
FLuc counter = qHTS profiling assay for firefly luciferase inhibitor/activator using purifed enzyme and Km concentrations of substrates (counterscreen for miR-21 project); Luciferin 4-monooxygenase (Photinus pyralis), P08659; purified FLuc, Km substrates, luminescence inhibition; Potency, µM (series often up to 57.5 µM), for inactives: top-dose activity change, negative = inhibition, actives largely listed as inhibitors; actives 6.9% (n = 360,000); AID 588342, 2011;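 note: plate controls were vehicle for no effect and reference inhibitor for full effect; nearly all actives have a fitted effect of over 55% in size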
Target sequence (P08659 whole entry, looked up): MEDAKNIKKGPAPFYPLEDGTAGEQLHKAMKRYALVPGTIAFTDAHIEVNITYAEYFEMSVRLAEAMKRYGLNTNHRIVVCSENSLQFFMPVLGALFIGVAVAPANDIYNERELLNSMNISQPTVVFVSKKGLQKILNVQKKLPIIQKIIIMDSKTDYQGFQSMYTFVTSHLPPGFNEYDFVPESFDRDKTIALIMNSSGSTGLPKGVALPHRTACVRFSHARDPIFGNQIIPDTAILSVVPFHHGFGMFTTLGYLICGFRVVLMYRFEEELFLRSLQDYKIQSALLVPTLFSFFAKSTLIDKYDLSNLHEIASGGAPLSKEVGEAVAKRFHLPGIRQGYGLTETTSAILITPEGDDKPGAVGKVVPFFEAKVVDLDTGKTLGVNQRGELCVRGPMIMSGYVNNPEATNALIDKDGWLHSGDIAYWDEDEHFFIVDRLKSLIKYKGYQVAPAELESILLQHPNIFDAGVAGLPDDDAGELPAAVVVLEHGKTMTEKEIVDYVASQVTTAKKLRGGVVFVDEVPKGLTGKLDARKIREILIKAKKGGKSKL
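Biochemical qHTS of compounds, final roughly 60 µM downward over six points, against 10 nM purified firefly luciferase using Km concentrations of substrates (10 uM D-luciferin, 10 uM ATP) in Tris acetate pH 7.5 buffer; luminescence output.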
Luc counter = Counterscreen for Luciferase (Kinase-Glo TM) Inhibition | Luciferin 4-monooxygenase (Photuris pensylvanica), Q27757 | Kinase-Glo luciferase, ATP luminescence, 8 min | Potency, µM (highest dose often 38.3 µM), without a hit: at the highest dose activity change, negative = inhibition, usual class: inhibitors | actives 0.28% (n = 200,000) | AID 1379, 2008; note: % is set by controls: 0 for no effect and ±100 for the full control effect; nearly all actives have a fitted effect of over 60% in size
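Compound is pinned into ATP-containing buffer (10 uM ATP, imidazole pH 7.2, 7 mM MgCl2). Kinase-Glo luciferase reagent is then added. Light output is recorded following an 8-min room-temperature incubation.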
ELG1 genotoxic = qHTS screen for small molecules that induce genotoxicity in human embryonic kidney (HEK293T) cells expressing luciferase-tagged ELG1 | HEK293T ELG1-luciferase reporter, luminescence, 16 h | Potency, µM (doses to about 46 µM), without a hit: at the top dose activity change, positive = activation, hits mostly activators | actives 1.3% (n = 330,000); note: % of control where 0% means no effect; nearly all actives have a fitted effect of over 60% in size
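Reporter readout depends on ELG1 protein level, which increases with genetic stress. After 16 hr compound exposure at 37 °C, luciferase activity was quantified using ONE-Glo.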
* = called active by the depositor; ? = inconclusive; . = no result shown; [ ] = dose if it differs, or a comment. Calls come from the whole dose curve; as a rule, active = well fitted curve in the direction sought with a large enough effect; inconclusive = small, poorly fitted or top-dose-only effect, or another doubt; inactive = no such curve, though single readings can be large; an effect the other way counts as inactive or inconclusive. Potency is the fitted concentration of half-maximal effect.

SMILES	SMN2 splice enh	Rab9 prom act	NPC1 prom act	FLuc counter	Luc counter	ELG1 genotoxic
O=C(CSc1nc(-c2ccc(F)cc2)nc2ccc(F)cc12)Nc1cccc(C(=O)O)c1	-11%	-5%	-2%	?	0%	0%
c1ccc(-c2ccc(CN3CCSCC3)cc2)cc1	.	0%	11%	27µM*	.	5%
O=C(NCCCN1CCCCCC1)c1ccc2c(c1)sc1nc(-c3ccccc3)cn12	.	.	.	-1%	.	.
Cc1cccc(NC(=O)Nc2ccc(Cl)c(Cl)c2)n1	.	?	?	2.4µM*	.	?
O=C(Nc1ccc(SC(F)F)cc1)C12CCC(CC1)C2	16%	30%	28%	11µM*	-1%	6%
CCC1C/C(=C/c2ccco2)C(=O)/C(=C/c2ccco2)C1 (centres undefined)	-9%	3%	1%	-8%	0%	6%
CCn1c(CNC(=O)c2ccc(OC)cc2)nnc1SCC(=O)Nc1ccc(OC)cc1	8%	.	.	-11%	.	.
CCN(C(=O)Cn1nc(Cc2ccncc2)c2ccccc2c1=O)c1cccc(Cl)c1	8%	.	.	3%	.	.
O=C(NCc1ccccc1Cl)c1ccc(-n2cnc3cccnc32)cc1	.	.	.	-15%	.	.
Cc1nc(NC(=O)c2ccccc2)sc1-c1csc(Nc2ccc(Cl)cc2Cl)n1	4%	-1%	0%	9.5µM*	-7%	-1%
Cc1cc2oc(C(=O)Nc3ccc(S(N)(=O)=O)cc3)cc(=O)c2cc1C	-28%	.	.	-2%	.	.
O=C(/C=C/Nc1ccc(F)cc1F)c1ccco1	2.8µM*	3.5µM*	?	0.21µM*	10µM*	0.46µM*
CC(C)CNC(=O)C1CCN(Cc2ccc(OCc3ccccc3)cc2)CC1	?	?	24%	17µM*	-2%	10%
Cc1ccc2c(Cl)c(C(=O)N/N=C/c3cccn3C)sc2c1	13µM*	?	15%	?	-9%	?
c1ccc(CSCc2cn3ccsc3n2)cc1	13µM*	2.8µM*	?	27µM*	2%	16µM*
Cc1ccc(C(=O)Oc2ccc3c(c2)ncn3C)cc1	.	-16%	4%	3µM*	-9%	5%
Cc1nn(S(=O)(=O)c2ccc(C(C)C)cc2)c(C)c1S(=O)(=O)N1CCCCCC1	.	.	.	-18%	.	.
Cc1ccc(CNC(=O)CSc2ncc3c(n2)-c2cc(Cl)ccc2N(C)S3(=O)=O)cc1	.	.	.	4%	.	.
CCN1CCN(Cc2ccc(OCc3ccccc3)cc2)CC1	-35%	17%[1.84 µM]	4µM*	21µM*	-2%	10µM*
CCCSc1ncc(Cl)c(C(=O)Nc2c(C(=O)Nc3ccc(C)cc3)oc3ccccc23)n1	8%	.	.	0%	.	.
Cc1ccc2c(C)c(C(=O)N(C)C(C)c3ccon3)oc2c1C (centres undefined)	.	3.2µM*	?	15µM*	.	?
COc1ccccc1/C=C/C(=O)Nc1nc(N)n(-c2ccccc2)n1	.	0%	-2%	19µM*	.	-1%
CCCC(=O)Nc1ccc(NC(=O)c2ccccn2)cn1	.	2.8µM*	2.2µM*	13µM*	.	?
CCn1c(C)cc(C(=O)COC(=O)c2cccnc2SC)c1C	.	.	.	.	.	2.3µM*
Cc1ccc(Cn2c(=O)n(-c3cc(C)cc(C)c3)c(=O)c3oc4ccccc4c32)cc1	.	.	.	5%	.	.
SMILES	SMN2 splice enh	Rab9 prom act	NPC1 prom act	FLuc counter	Luc counter	ELG1 genotoxic
Cc1cc(Cl)ccc1NC(=O)c1ccc2c(c1)OCO2	.	3.5µM*	2.2µM*	12µM*	.	?
O=C(Nc1nc(=O)[nH]s1)c1ccccc1	-5%	3%	0%	-17%	2%	2%
COc1ccc(NC(=O)NC(C)c2c(-n3cccc3)sc3c2CCN(C)C3)c(OC)c1 (centres undefined)	.	.	.	-8%	.	.
CN(C)c1ccc(C(=O)NNC(=O)Nc2ccccc2)cc1	-6%	24%	17%	-1%	-3%	5%
CC(C)Nc1nnc(SCC(=O)Nc2ccc3c(c2)C(=O)c2ccccc2C3=O)s1	14µM*	3.5µM*	?	?	2%	-4%
O=C(/C=C/c1ccccc1O)c1ccc(Cl)cc1	.	25%	-1%	3.4µM*	.	10%
COc1ccc2c(c1)C(=O)[C@@H](OC(=O)NS(=O)(=O)c1ccc(F)cc1)[C@H](c1ccc(OC)c(Br)c1)O2	10%	.	.	.	-2%	.
Cc1cc(SCC(=O)c2ccc(Cl)cc2)nc(=O)[nH]1	.	1.6µM*	1.3µM*	4.8µM*	.	?
COC(=O)CN1C(=O)CSc2ccc(S(=O)(=O)Nc3cccc(C)c3)cc21	.	.	.	-13%	.	.
O=C(Nc1ccc(Br)cc1F)N1CCC2(CC1)Oc1ccccc1C(=O)N2Cc1ccccc1F	7%	.	.	-1%	.	.
O=C(COc1ccc(Cl)cc1)Nc1ccc(NC(=O)c2ccco2)cc1	.	13%	16%	1%	.	?
C=CCN(C(=O)C1=NN(C2CCS(=O)(=O)C2)C(=O)CC1)c1nc(-c2ccc([N+](=O)[O-])cc2)cs1 (centres undefined)	11µM*	2.8µM*	4µM*	-18%	-2%	12%
O=S(=O)(Nc1cccc(-c2ccc(N3CCCCCC3)nn2)c1)c1ccccc1Cl	.	29%	19%	8.5µM*	.	4%
CC(CNC(=O)C1CCN(C(=O)c2cc3sccc3n2C)CC1)c1ccccc1 (centres undefined)	?	.	.	2%	.	.
O=C1Nc2ccccc2C1=Nc1ccc(F)cc1	.	-3%	2%	5%	.	2%
Cc1ccc2c(c1)N(C(=O)N1CCC(C(=O)NCc3ccccc3C)CC1)CC(C)O2 (centres undefined)	.	.	.	7%	.	.
COc1ccc(CC(=O)NCc2nc3cccnc3n2Cc2ccc(C)cc2)cc1OC	.	.	.	-1%	.	.
Cc1cccc(CNC(=O)c2ccc3nc(-c4ccccc4)c(-c4ccccc4)nc3c2)c1	4%	.	.	-18%	.	.
CCS(=O)(=O)N1CCc2cc(C(=O)Nc3ccc(OC)c(Cl)c3)ccc21	.	.	.	-15%	.	.
CCOC(=O)Cc1csc(NC(=O)c2cc3ccccc3o2)n1	1%	?	?	11µM*	?	7%
C=CCn1c(SCC(=O)Nc2ccc(-c3nc4ccc(C)cc4s3)cc2)nnc1-c1ccncc1	7.1µM*	?	?	?	3%	?
COc1cccc(-c2csc(NC(=O)Nc3ccccc3)n2)c1	.	-5%	-2%	13µM*	.	-17%
Cn1cc(C(=O)O)c(=O)c2cc(S(=O)(=O)N3CCCCC3)ccc21	.	.	.	-3%	.	.
COc1ccccc1Nc1nc(Cl)nc(NC(C)(C)C)n1	-7%	9%	0%	?	0%	-6%
Clc1ccccc1CNc1ncnc2c1c(-c1ccccc1)cn2-c1ccccc1	.	.	.	-2%	.	.
